a7 integrin act – activates integrin-mediated alleviation for muscular dystrophy. Potency, µM (doses to about 38.3 µM), for the others: at the highest dose activation, hits mostly activators. hit rate 0.064% among 350,000. AID 624291. alpha7betagal myoblasts, beta-gal FDG fluorescence, 48 h;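 note: potency is the fitted concentration of half-maximal effect; 100% = response of the positive control SU9516; nearly all actives have a fitted effect of over 60% in size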
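Alpha7betagal+/- myoblasts (passage 13) were plated 16-24 hr, then exposed to compounds (1:260 dilution of DMSO stock) for 48 hours at 37C. After MPER lysis, β-galactosidase reporter activity was read as FDG fluorescence (ex 480/em 540) after 30 minutes.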
TrxR1 substrate – rat thioredoxin reductase 1 substrate activity. O89049. purified TrxR1 substrate turnover, NADPH consumption readout. Potency, µM (highest dose often 114 µM), without a hit: at the highest dose activity change, negative = substrate turnover. hit rate 0.01% among 390,000. AID 588456; note: potency is the fitted concentration of half-maximal effect; nearly all actives have a fitted effect of over 50% in size
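Rat TrxR1, dispensed at 90 nM, was prereduced with 400 uM NADPH (final) for 5 min at ~22 deg C, then incubated with compound 15 min before 400 uM selenite. A first-read NADPH fluorescence drop versus no-compound background flagged substrates.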
PI4K2A block – inhibitors of human PI4K2A; activity change, negative = inhibition, % at 76.9 µM; hit rate 0.13% among 420,000; AID 1346378; Q9BTU6; purified PI4K2A, ADP-Glo luminescence, 1 h; active compounds read low; in the data active = activity change below about -50%; inconclusive = mostly about -30% to -49%;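 note: -100% = wells without enzyme as full effect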
Target sequence (Q9BTU6 whole entry, looked up): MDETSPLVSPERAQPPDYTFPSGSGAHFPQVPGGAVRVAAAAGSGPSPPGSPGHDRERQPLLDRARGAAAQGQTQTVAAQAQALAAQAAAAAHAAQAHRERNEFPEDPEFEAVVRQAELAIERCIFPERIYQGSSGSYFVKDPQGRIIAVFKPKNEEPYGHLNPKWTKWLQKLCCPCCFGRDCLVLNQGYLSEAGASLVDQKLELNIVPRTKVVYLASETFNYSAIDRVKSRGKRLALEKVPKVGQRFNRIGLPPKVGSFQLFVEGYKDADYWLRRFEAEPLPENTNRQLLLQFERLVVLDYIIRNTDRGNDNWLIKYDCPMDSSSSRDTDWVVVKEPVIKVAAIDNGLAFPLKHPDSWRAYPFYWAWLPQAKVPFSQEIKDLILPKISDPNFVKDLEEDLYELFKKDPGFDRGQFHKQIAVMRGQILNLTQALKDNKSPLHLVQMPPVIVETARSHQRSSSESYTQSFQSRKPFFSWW
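PI4K2A activity was measured by ADP-Glo luminescence: enzyme (4 ug/mL stock) and phosphatidylinositol (1.2 mM stock) in Tris pH 7.5/MgCl2/EGTA/Triton X-100 buffer were reacted with ATP (300 microM stock) for one hour at ambient temperature.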
rTrxR1 inhibitor – inhibitors of rat thioredoxin reductase 1; O89049; Potency, µM (highest dose often 114 µM), inactives show at the highest dose activity change, negative = inhibition, actives largely listed as inhibitors; AID 588453; recombinant rTrxR1, NADPH fluorescence consumption, selenite substrate; hit rate 1% among 390,000; note: potency is the fitted concentration of half-maximal effect; nearly all actives have a fitted effect of over 65% in size
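Rat TrxR1 (90 nM in the dispensed reagent) was pre-reduced with 400 uM NADPH for 5 min at room temperature, then incubated with compound for 15 min. After 400 uM selenite was added, NADPH fluorescence (Ex 340/Em 450 nm) was followed for 8 min.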
LDHA inh – LDHA (human) enzyme inhibition; P00338; purified LDHA, NADH/diaphorase-resazurin fluorescence; active compounds read low; activity change, % (values are at about 110 or 230 µM); hit rate 0.15% among 480,000; AID 1347041; in the data active = activity change below about -30%; inconclusive = mostly about -25% to -30%;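 note: plate controls were DMSO wells for no effect and wells without enzyme for full effect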
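LDH5 2 nM; NADH 0.06 mM, pyruvate 0.2 mM; 200 mM Tris pH 7.4, EDTA, Tween-20; 5 min RT. Detection: diaphorase 0.133 mg/mL + resazurin 37 µM, fluorescence ex540/em590 at 0 and 20 min; normalized to enzyme-free and DMSO wells.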
GALK inh – galactokinase (human) inhibition; Potency, µM (top dose mostly 57.5 µM), for the others: at the top dose activity change, negative = inhibition, most hits filed as inhibitors; hit rate 0.007% among 270,000; Purified GALK, Kinase-Glo residual ATP luminescence; P51570; AID 1868; note: potency is the fitted concentration of half-maximal effect
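5 nM enzyme, 35 uM ATP, 100 uM galactose, 20 mM HEPES pH8.0, 5 mM MgCl2; 1 h RT; residual ATP by Kinase-Glo Plus luminescence, qHTS format.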
Active calls of the source: *; ? = inconclusive; . = no result given; [ ] = dose if it differs, or a comment. An excerpt weighted towards active compounds, which were near 1.1% of everything screened. Unless noted, calls come from the whole dose curve; as a rule, active = well fitted curve in the direction sought with a large enough effect; inconclusive = small, poorly fitted or top-dose-only effect, or another doubt; inactive = no such curve, though single readings can be large; an effect the other way counts as inactive or inconclusive. Unless noted, % is set by controls: 0 for no effect and ±100 for the full control effect.

SMILES	a7 integrin act	TrxR1 substrate	PI4K2A block	rTrxR1 inhibitor	LDHA inh	GALK inh
O=C(c1cccs1)N1CCN(Cc2ccncc2)CC1	7%	0%	7	-11%	-33*	-3%
COc1ccc(-c2nc3ccc(C)cc3c(=O)o2)cc1OC	13%	13%[57.1 µM]	0	22%[57.1 µM]	-8	-5%
Cc1ccc(C(=O)CCC(=O)Nc2cccc(C)c2)cc1	1%	0%	1	9%	0	0%
O=C(Cn1ncc(Cl)c(Cl)c1=O)NCC1CCCCC1	-62%	-2%	-2	35µM*	-4	0%
O=C(O)c1ccc(Nc2cnc3ccccc3n2)cc1	1%	-14%	-55*	-23%	-3	2%
Cc1ccnc(NC(c2ccccc2)c2ccc3cccnc3c2O)c1 (stereo unspecified)	-47%	9%[57.1 µM]	-7	-77%[57.1 µM]	1	.
O=C(O)CSCC(=O)Nc1ccc(Cl)cc1C(F)(F)F	10%	-11%	1	-21%	-4	1%
Cc1ccc(-c2cc3c(nn2)-c2ccccc2C3=O)cc1	-3%	5%	-63*	40%	-2	17%
Cc1ccc(NC(=O)N2CC3CCCN3c3ccccc32)cc1C (stereo unspecified)	.	-7%	-4	-13%	17	.
COc1ccc(-c2cc(N)n(S(=O)(=O)c3c(F)c(F)c(F)c(F)c3F)n2)cc1OC	-69%[7.66 µM]	0%	18	2.8µM*	4	2%
CCCCN(C)C(=O)CSc1nc2ccsc2c(=O)n1-c1ccccc1F	.	.	.	.	15	.
CC(=O)c1cccc(NC(=O)c2ccc3c(c2)CCCC3)c1	-44%	2%	7	15%	-2	9%
O=C(CSc1nnc(-c2cnccn2)n1Cc1ccco1)c1ccc(Cl)cc1	-30%[7.66 µM]	6%	-17	13µM*	6	-1%
CC(=O)NCCCC(=O)NNC1CC(=O)N(c2cccc(Cl)c2)C1=O (stereo unspecified)	7%	2%	0	14µM*	-11	1%
CSc1nnc(NC(=O)c2nc(S(=O)(=O)Cc3ccccc3)ncc2Cl)s1	-74%	-8%	-29	32µM*	-1	-6%
CCC(C)S(=O)(=O)c1oc(-c2cccs2)nc1S(=O)(=O)c1ccccc1 (stereo unspecified)	.	16%	30	0.71µM*	-3	.
COc1cccc(CN2C(=O)N(c3cccc(OC)c3)S(=O)(=O)c3ccccc32)c1	.	.	.	.	-2	.
O=C(NC1(C(F)(F)F)N=C(c2ccccc2)N(Cc2ccco2)C1=O)c1cccs1 (stereo unspecified)	.	.	.	.	-3	.
COc1ccc(CCNC(=O)Cn2nnc(C(=O)Nc3ccc(Br)cc3)c2N)cc1OC	11µM*	3%	-4	13%	-4	1%
CCCCCCCC(=O)Nc1c(C)cccc1CC	.	.	.	.	0	.
O=C(NCc1ccco1)[C@@H]1CCCN1C(=O)c1cccs1	0%	4%	1	79µM*	-8	1%
Cc1ccc(-n2c(CCC(=O)O)ccc2-c2cccs2)cc1Cl	.	4%	-1	50µM*	1	.
O=c1c2ccccc2c(-c2ccccc2)nn1Cc1nc(-c2ccc(Br)cc2)no1	.	.	.	.	-2	.
COC(=O)c1ccc(C2Nc3c(C)cc(C)cc3C3C=CCC32)cc1 (stereo unspecified)	.	14%	-3	4µM*	0	.
O=C(CN1C(=O)c2ccccc2C1=O)NC1CCS(=O)(=O)C1 (stereo unspecified)	-12%	.	1	.	-17	.
SMILES	a7 integrin act	TrxR1 substrate	PI4K2A block	rTrxR1 inhibitor	LDHA inh	GALK inh
CC(=O)N(c1ccc2oc(=O)sc2c1)S(=O)(=O)c1ccc(C(=O)O)cc1	-8%	7%	4	-9%	7	-3%
Cn1ccnc1Sc1cc(NCCCO)c([N+](=O)[O-])c2nonc12	-65%	9%[57.1 µM]	-15	?	-6	0%
COc1ccccc1NC(=O)C(CC(C)C)N1Cc2ccccc2C1=O (stereo unspecified)	.	.	.	.	3	.
CCCCOC(=O)c1ccc(Nc2ncnc3nc[nH]c23)cc1	0%	6%	-8	18%	-10	-2%
CCn1nc(C(=O)OCC(=O)Nc2c(Cl)cc(Cl)cc2Cl)c2ccccc2c1=O	.	.	.	.	3	.
O=C(O)c1cc(N(Cc2ccccc2O)Cc2ccccc2O)ccc1O	.	1%	.	40µM*	.	.
COc1ccc(-c2c(C)oc3cc(OCC(=O)c4ccccc4)ccc3c2=O)cc1	.	.	.	.	-8	.
COc1ccc(C(=O)C[n+]2cn(C(F)F)c3ccccc32)c(F)c1	3%	13%[57.1 µM]	6	?	-40*	-3%
CNCc1cc(C)n(-c2cc(S(=O)(=O)N3CCOCC3)ccc2N2CCCC2)c1C	-41%	.	5	.	-11	.
CCN(c1ccccc1)S(=O)(=O)c1ccc(OC)c(NC(=O)CN(C)C)c1	-36%	-2%	-1	22%	-32*	-3%
CCN(CCN(C)Cl)/[N+]([O-])=N/Oc1ccc([N+](=O)[O-])cc1[N+](=O)[O-]	.	-3%	.	10µM*	2	.
CCc1nc(NC(CC)CO)c(C#N)c2c1CCCC2 (stereo unspecified)	.	.	.	.	-34*	.
CCCCCSc1ccc(/C=C/C(=O)O)cc1	.	.	.	.	0	.
O=C(Nc1c(-c2ccc(F)cc2)nc2sccn12)c1cccc(S(=O)(=O)N2CCOCC2)c1	.	.	.	.	11	.
O=C(O)c1ccccc1SC1CC(=O)N(c2ccccc2)C1=O (stereo unspecified)	-9%	-14%	4	?	-4	1%
C#CCOCCOCCOCCNc1nc(N2CCN(C(=O)[C@H](CCCCN)n3cc(C(N)CC(C)C)nn3)CC2)nc(N2CCN(C(=O)[C@H](CCC(=O)O)n3cc(C(N)[C@H](C)CC)nn3)CC2)n1 (stereo partly specified)	16%	10%	-3	18µM*	4	0%
COc1ccc(/C=N/N=C2/NC(=O)C(CC(=O)O)S2)cc1OCc1ccc(Cl)cc1Cl (stereo unspecified)	21%	-12%	-10	-5%	-45*	-3%
O=[N+]([O-])c1cc([N+](=O)[O-])c2cc3ccccc3nc2c1	3%	4%	-4	45µM*	8	-7%
Cc1ccccc1OCC(O)Cn1c(N)nc2c1c(=O)n(C)c(=O)n2C (stereo unspecified)	.	.	.	.	-37*	.
COc1cccc(C(=O)CN2CCN(S(=O)(=O)c3cccc([N+](=O)[O-])c3)CC2)c1	19%	-1%	-1	8.9µM*	1	0%
O=[N+]([O-])c1ccc(/C=N/NC(=S)Nc2ccccc2)o1	-26%	-14%	-6	18µM*	-1	0%
CC(C)Sc1ncc(Cl)c(C(=O)Nc2nnc(C(C)C)s2)n1	.	-2%	-3	15%	-2	.
CCOc1ccccc1NC(=O)c1c(NC(=O)c2ccccc2)sc2c1CCCC2	.	7%	-1	3%	-1	.
CCOc1ccc(C(C)=O)cc1COC(=O)c1ccccc1C(=O)N(C)Cc1ccccc1	-35%	-6%	8	50µM*	-5	.
COC(=O)C1=CN(Cc2ccc(F)cc2)C=C(C(=O)OC)C1c1ccccc1OCc1ccccc1	.	.	.	.	-3	.
O=C(c1ccc(F)cc1)c1cc2ccc(O)cc2oc1=O	-19%	-2%	-88*	?	8	14%
COc1ccc(S(=O)(=O)CC(=O)c2cc(C)c(O)c(C)c2)cc1	-11%	3%[57.1 µM]	1	27%[2.29 µM]	2	4%
